VP16 counter – VP16 counterscreen qHTS for inhibitors of ROR gamma transcriptional activity; Potency, µM (highest dose often 53.6 µM), hits mostly inhibitors; Drosophila S2 Gal4-VP16 UAS-luciferase, luminescence, 20 h; 3.5% of 310,000 active;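 note: Gal4-VP16 expression switched on by copper sulfate through the metallothionein promoter; nearly all actives have a fitted effect of over 50% in size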
PKM2 activator – qHTS Assay for Activators of Human Muscle isoform 2 Pyruvate Kinase | Pyruvate kinase PKM (Homo sapiens), P14618 | purified PKM2, Kinase-Glo ATP luminescence, activation; response scale: 0% is enzyme alone, no compound | Potency, µM (titrated, usually from 57.5 µM), hits mostly activators | 0.34% of 260,000 active | AID 1631, 2009; note: nearly all actives have a fitted effect of over 55% in size
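hPK-M2, >95% pure; 0.1 mM ADP / 0.5 mM PEP final; imidazole pH7.2 buffer w/ 7 mM MgCl2, 50 mM KCl; 1 h RT; Kinase-Glo lum. Intermediate enzyme activity for dual inhibitor/activator qHTS.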
RORg inh – qHTS for inhibitors of ROR gamma transcriptional activity | Nuclear receptor ROR-gamma (Mus musculus), P51450 | 5.4% of 310,000 active | Drosophila S2 Gal4-RORgamma UAS-luciferase reporter, 20 h | Potency, µM (series often up to 53.6 µM), usual class: inhibitors; note: nearly all actives have a fitted effect of over 60% in size
Target sequence (P51450 whole entry, looked up, the tested form may be a part): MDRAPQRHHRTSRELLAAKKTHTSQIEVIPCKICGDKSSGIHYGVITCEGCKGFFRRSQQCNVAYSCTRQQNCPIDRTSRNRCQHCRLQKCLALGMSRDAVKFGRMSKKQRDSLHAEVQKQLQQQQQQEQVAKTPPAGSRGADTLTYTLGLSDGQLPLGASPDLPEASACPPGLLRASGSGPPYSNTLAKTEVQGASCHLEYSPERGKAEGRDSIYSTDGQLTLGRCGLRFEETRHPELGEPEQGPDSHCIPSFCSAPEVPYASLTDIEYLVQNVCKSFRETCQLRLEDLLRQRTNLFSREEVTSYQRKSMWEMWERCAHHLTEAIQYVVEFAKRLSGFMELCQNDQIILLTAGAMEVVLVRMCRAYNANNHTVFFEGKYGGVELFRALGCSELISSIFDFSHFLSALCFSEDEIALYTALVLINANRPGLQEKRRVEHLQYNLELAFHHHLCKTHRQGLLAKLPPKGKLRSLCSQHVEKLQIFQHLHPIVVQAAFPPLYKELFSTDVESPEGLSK
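ROR gamma transcriptional activity was tracked as Gal4-UAS luciferase output in stably transfected Drosophila Schneider cells, with compound added 1 hr before 700 uM copper sulfate induction and a 20 hr ambient-temperature incubation.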
Six1-Eya2 inh – qHTS Assay for Inhibitors of the Six1/Eya2 Interaction; activity change, % (concentration not given with the values); AID 651725, 2012; AlphaScreen GST-Six1/His-Eya2 binding, biochemical; hits give low values; 0.56% of 360,000 active; Homeobox protein SIX1 (Homo sapiens) + Protein phosphatase EYA2 (Homo sapiens), …; in the data active = activity change below about -65%; inconclusive = mostly about -30% to -63%
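Homogeneous AlphaScreen proximity assay pairing GST-Six1 with His-tagged Eya2 (added as 5X mix: 250 nM and 500 nM) in 50 mM Tris pH 8.0, 300 mM NaCl, 1 mM TCEP. Glutathione donor and nickel acceptor beads; 1 h, 37 °C, dark.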
CtBP-E1A inh – qHTS Assay for Inhibitors of the CtBP/E1A Interaction | activity change, % (no concentration beside the values) | AlphaScreen GST-E1A/His-CtBP binding, 1536-well; hits give low values | CtBP / adenovirus E1A interaction (AlphaScreen) | 0.49% of 340,000 active | AID 651724, 2012; in the data active = activity change below about -65%; inconclusive = mostly about -30% to -63%
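AlphaScreen with 125 nM GST-E1A and 125 nM His-CtBP (5X stocks) in Tris pH 8.0, 300 mM NaCl, BSA, Tween 20, TCEP. Compounds preincubated 2 h at 37 deg C, then glutathione donor/nickel acceptor beads added for 1 h at 37 deg C in dark.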
Each line names hits and unclear results; the compound was inactive in the other large screens. A selection: hits, their analogues and other compounds. The true share with any hit is near 5.6%. Unless noted, calls come from the whole dose curve; as a rule, active = well fitted curve in the direction sought with a large enough effect; inconclusive = small, poorly fitted or top-dose-only effect, or another doubt; inactive = no such curve, though single readings can be large; an effect the other way counts as inactive or inconclusive.

COCCNC(=S)N=Nc1c(O)[nH]c2ccc([N+](=O)[O-])cc12	RORg inh 0.56µM
COc1ccccc1-c1nc(=S)c(C(C)=O)c(C)[nH]1	VP16 counter inconclusive, RORg inh 5.6µM
COc1cc2nc(CN(CCC(C)C)Cc3nc4cc(OC)c(OC)cc4c(=O)[nH]3)[nH]c(=O)c2cc1OC	VP16 counter 6.3µM, RORg inh 0.79µM
O=C(NC(=S)Nc1ccc(Oc2ccc(Cl)cc2)cc1)c1ccccc1	VP16 counter 7.9µM, RORg inh 3.5µM
O=C(Cc1ccccc1)Nc1cccc(C(=O)O)c1O	VP16 counter 10µM
O=[N+]([O-])c1cccc(COc2ncnc3cc([N+](=O)[O-])ccc23)c1	PKM2 activator inconclusive, Six1-Eya2 inh -71.9, CtBP-E1A inh -88.1
Fc1cccc(F)c1/C=C/c1ccc2ccccc2n1	VP16 counter inconclusive, RORg inh inconclusive
Cn1c(=O)[nH]c(=O)c2c1nc1n2CC(O)CN1c1ccccc1 (stereo unspecified)	none (no result: PKM2 activator)
CC(C)CN(CC(C)C)S(=O)(=O)N1CCC(C(=O)NCc2ccco2)CC1	none (no result: CtBP-E1A inh)
CCOC(=O)C1CCN(C(=O)C(C)c2ccc([N+](=O)[O-])cc2)CC1 (stereo unspecified)	none
O=C(Nc1nnc(C2=COCCO2)o1)c1ccc(Cc2ccccc2)cc1	VP16 counter 3.16µM, RORg inh 0.631µM, Six1-Eya2 inh inconclusive, CtBP-E1A inh inconclusive
COc1ccc(C(CNC(=O)COc2cccc(C(F)(F)F)c2)N2CCCC2)cc1 (stereo unspecified)	none (no result: VP16 counter, PKM2 activator, RORg inh)
Cc1ccc(-n2nc(-c3ccco3)cc2C(=O)O)c(C)c1	PKM2 activator 28.2µM
S=C(Nc1ccccc1)N1CCN(Cc2ccccc2)CC1	VP16 counter inconclusive, RORg inh inconclusive
C#CC[N+]1(CC#Cc2ccccc2)CCCC1	none
CCN(CC)CCNCc1ccc(-c2ccc(Cl)cc2)o1	RORg inh 7.9µM
Cc1cc(C(=O)N/N=C2\CC(=O)c3ccccc32)c(C)n1-c1ccccc1	none
CCCNc1nc2c(c(=O)n(C)c(=O)n2C)n1CCc1ccccc1	VP16 counter inconclusive, RORg inh inconclusive
Cc1[nH]n(-c2ccc(Br)cc2)c(=O)c1/C=N/NC(=O)c1ccccc1	VP16 counter 0.126µM, RORg inh 0.282µM (no result: CtBP-E1A inh)
Cc1cc(Nc2ccc([N+](=O)[O-])cc2)nc2ccccc12	RORg inh inconclusive
CCOC(=O)N1CCN(C(=O)CSc2cc(C)nc3c(-c4ccccc4OC)c(C)nn23)CC1	VP16 counter 13µM, RORg inh 20µM
C/C(=N/NC(=O)c1ccncc1)c1cc2ccc(O)cc2oc1=O	Six1-Eya2 inh -85
CCc1cc(CNC(=O)CCc2nnc(CCCc3ccccc3)o2)on1	VP16 counter inconclusive
Cc1cnc(NC(=O)CSc2ncc(-c3ccccc3)n2Cc2ccco2)s1	RORg inh 11µM, Six1-Eya2 inh inconclusive
CCCCCC(=O)Nc1ccc(C2C(=O)c3ccccc3C2=O)cc1	none (no result: PKM2 activator)
CCOCCCn1c(=N)c(C(N)=S)cc2c(=O)n3cccc(C)c3nc21	VP16 counter 14µM
CCN(CC)CCN(C(=O)CCS(=O)(=O)c1ccccc1)c1nc2cc(C)cc(C)c2s1	RORg inh 20µM
COc1ccc(-c2n[nH]c(C)c2-c2ccc(Cl)cc2)c(O)c1OC	VP16 counter 7.08µM, RORg inh 7.08µM
CCOC(=O)c1cc2c(C)n(-c3ccc(OCC)cc3)c(C)c2ccc1=O	RORg inh inconclusive
COc1cccc(CCN2C(=O)CCC3=C2CCC3=O)c1	none (no result: VP16 counter, PKM2 activator, RORg inh)
Oc1[nH]c2ccccc2c1N=Nc1nc2ccccc2s1	RORg inh inconclusive
O=C(NCC(=O)N1CCN(c2ccccc2F)CC1)c1ccc(Br)o1	none (no result: VP16 counter, PKM2 activator, RORg inh)
Oc1ccc(N=Nc2ccc3c(c2)OCO3)c2ccccc12	VP16 counter 0.63µM, RORg inh 0.13µM (no result: Six1-Eya2 inh, CtBP-E1A inh)
COc1ccc(C(=O)OCC(=O)c2ccc(C3CCCCC3)cc2)cc1	none
Cc1nnc(SCc2ccc(CSc3nnc(C)c(=O)[nH]3)cc2)[nH]c1=O	none
Cc1nc2ccc(-c3nc4ccc(N)cc4[nH]3)cc2[nH]1	VP16 counter 8.9µM, RORg inh 11µM
CC(C)Cc1nc(N2CCCCC2)c(C#N)c2c1CCC2	none
Cc1cc(-c2ccccc2)n2nc(N)nc2n1	none
N=C(N1CCCc2ccccc21)N1CCCc2ccccc21	none (no result: VP16 counter, PKM2 activator, RORg inh)
Cc1noc(NC(=O)c2cccc(Cl)c2Cl)c1C#N	none (no result: CtBP-E1A inh)
COC(=O)C1=C[C@@H](C(=O)OC)C2C3=C(C(=O)[C@@]2(C)NC(=O)c2ccccc2)[C@H](C)[C@@H]2C(=O)NC(=O)[C@@H]2[C@@H]3C1 (stereo partly specified)	none (no result: PKM2 activator, Six1-Eya2 inh, CtBP-E1A inh)
CCOC(=O)N/N=C\c1cccc(OC)c1OC/C=C/c1ccccc1	none
CCc1ccc(Nc2nnc(SCC(=O)Nc3ccc(C(=O)O)cc3)s2)cc1	VP16 counter 7.08µM, RORg inh 5.01µM
CNC(=S)N/N=C/c1cn(CCOc2cccc(OC)c2)c2ccccc12	VP16 counter 5.01µM, RORg inh 1µM, Six1-Eya2 inh inconclusive
O=C(Nc1ccc([N+](=O)[O-])cc1)N1CCCCC1	none (no result: CtBP-E1A inh)
CCCOc1ccc(NC(=O)C2CC(=O)N/C(=N/N=C(\C)CCc3ccc4c(c3)OCO4)S2)cc1 (stereo unspecified)	RORg inh inconclusive
COc1cccc(-c2c(C(=O)N/N=C/c3cccs3)nnn2-c2nonc2N)c1	VP16 counter 10µM, RORg inh 7.1µM
COc1ccc(NC(=S)NC(=O)c2ccccc2Cl)cc1	VP16 counter inconclusive, RORg inh 6.3µM (no result: CtBP-E1A inh)
CC(=O)c1csc(CS(=O)(=O)c2ccccn2)n1	none (no result: CtBP-E1A inh)
Cc1ccc(C)c(OCCn2cc(C(=O)O)c3ccccc32)c1	none
CNNC(=S)NC1CC2CC1C1C=CCC21 (stereo unspecified)	RORg inh inconclusive
O=C(Oc1ccc(Cl)c2cccnc12)N1CCCCC1	none
Cc1cccc(-n2c(N)cc(=O)[nH]c2=S)c1C	none
Cc1ccccc1C(=O)NC(C(=O)Nc1nc2c(s1)CCCC2)C(C)C (stereo unspecified)	VP16 counter 20µM, RORg inh inconclusive
C=CCc1cccc(/C=N/NC(=O)CNc2cccc3ccccc23)c1O	VP16 counter 1.12µM, RORg inh 0.562µM
C/C(=N\N=C1\NC(=O)C(Cc2ccccc2)S1)c1ccccc1 (stereo unspecified)	RORg inh 10µM (no result: CtBP-E1A inh)
COc1ccc(Cn2c(O)c(/C=N/NC(=O)c3cccnc3)c3ccccc3c2=O)cc1	RORg inh 6.31µM
